# Bioassay records: PubChem, National Center for Advancing Translational Sciences (NCATS)
# Shown are actives, neighbours in structure and some others; about 4.8% of the full set was active somewhere.
# HepG2 viability – kills HepG2 cells in TGF-b inhibitor counter-screen; HepG2 CAGA-GFP viability, ATP luminescence, 18 h; Potency, µM (doses to about 46.1 µM), inactives show at the highest dose activity change, negative = cytotoxicity, usual class: cytotoxic; hit rate 0.76% among 410,000; note: potency is the fitted concentration of half-maximal effect
#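 HepG2 CAGA-GFP cells (1000/well, DMEM with 1% FBS) received compound, then TGF-beta at 500 pg/mL final, and were incubated 18 hours at 37 degrees C. Viability was read by CellTiter-Glo luminescence. Media-only wells were set as complete cell-killing and DMSO as no toxicity.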
# TGFb inhibitor – inhibitors of TGF-b signaling; HepG2 CAGA-GFP TGF-b/SMAD3 reporter, GFP fluorescence, 18 h; TGF-beta stimulated, 500 pg/mL final; AID 588855; Potency, µM (series often up to 46.1 µM), without a hit: at the highest dose activity, negative = inhibition, usual class: inhibitors; hit rate 1.2% among 410,000; note: potency is the fitted concentration of half-maximal effect; % is set by controls: 0 for no effect and ±100 for the full control effect; nearly all actives have a fitted effect of over 65% in size
#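 Inhibition was scored as loss of TGF-beta-induced (500 pg/mL final, 18 hours, 37 degrees C) GFP in HEPG2 cells carrying a CAGA-GFP reporter, in DMEM with 1% FBS. Well GFP was summed per cell; Activity was normalised to unstimulated and stimulated DMSO wells, then concentration-response fitting.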
# ATXN2 expr inh – reduces ATXN2 reporter expression in HEK-293 cells. HEK-293 ATXN2-luciferase reporter, luminescence, 24 h. Potency, µM (series often up to 57 µM), for the others: at the top dose activity change, negative = inhibition, hits mostly inhibitors. hit rate 0.72% among 360,000; note: potency is the fitted concentration of half-maximal effect; % is set by controls: 0 for no effect and ±100 for the full control effect; nearly all actives have a fitted effect of over 55% in size
#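 ATXN2-luciferase reporter cells (luciferase flanked by upstream and downstream ATXN2 gene portions) were treated 24 h at 37 °C with compounds at up to 57 uM. SteadyGlo luminescence gave expression; GF-AFC fluorescence gave viability.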
# D3 antag – blocks the human D3 dopamine receptor | D3R cells, DiscoveRx beta-arrestin luminescence, antagonist mode; stronger effect = lower value | max response, negative = inhibition, % | hit rate 2.5% among 360,000; in the data active = max response below about -50%; inconclusive = no clear call, values can overlap the other calls; note: % is set by controls: 0 for no effect and ±100 for the full control effect
# Target sequence (P35462 whole entry, looked up): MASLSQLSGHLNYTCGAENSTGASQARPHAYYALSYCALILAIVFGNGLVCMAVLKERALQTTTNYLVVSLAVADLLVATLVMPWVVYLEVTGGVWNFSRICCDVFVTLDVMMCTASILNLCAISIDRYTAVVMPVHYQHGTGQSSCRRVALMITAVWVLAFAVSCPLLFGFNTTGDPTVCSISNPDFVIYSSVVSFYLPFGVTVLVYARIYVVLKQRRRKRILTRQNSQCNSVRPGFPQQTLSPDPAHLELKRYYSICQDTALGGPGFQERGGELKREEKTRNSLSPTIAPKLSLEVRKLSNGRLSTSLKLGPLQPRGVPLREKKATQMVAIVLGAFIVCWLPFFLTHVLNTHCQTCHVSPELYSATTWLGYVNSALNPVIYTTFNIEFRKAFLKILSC
#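 Cells plated overnight at 1500 cells/well, then exposed to library compounds with dopamine controls for 90 minutes at 37 degrees C. DiscoveRx reagent added for 30–60 minutes at room temperature; luminescence read, quantitative HTS format.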
# S2 tox – cell viability loss in ATXN counter-screen; S2 cells (HEK-293 line with an ATXN2-luciferase reporter) viability, CellTiter-Fluor protease fluorescence, 24 h; Potency, µM (titrated, usually from 56.7 µM), usual class: cytotoxic; hit rate 0.49% among 400,000; AID 651635; note: potency is the fitted concentration of half-maximal effect; nearly all actives have a fitted effect of over 40% in size
# DRD3 agonist – activates the human D3 dopamine receptor; max activation, %; D3R DiscoveRx beta-arrestin cells, luminescence, 90 min; hit rate 0.58% among 410,000; AID 652048; in the data active = max activation above about 30%; note: 0% is about no effect
#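 Cells at 1500/well, incubated overnight, then treated with pinned compounds (dopamine as control) for 90 min at 37 degrees C. DiscoveRx reagent added for 30 - 60 minutes at room temperature; luminescence read.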
# * hit, by the source's call; i = inactive; ? = inconclusive; / = no result given; ! = not active in a repeat; [ ] = another dose, or the depositor's remark. Unless noted, calls come from the whole dose curve; as a rule, active = well fitted curve in the direction sought with a large enough effect; inconclusive = small, poorly fitted or top-dose-only effect, or another doubt; inactive = no such curve, though single readings can be large; an effect the other way counts as inactive or inconclusive.
SMILES,HepG2 viability,TGFb inhibitor,ATXN2 expr inh,D3 antag,S2 tox,DRD3 agonist
Cc1cccc(Cc2c(C)nc3nc(SCc4ccccc4F)nn3c2C)c1,4.4%,10.1%,0.5%,/,i,-15.6
CCN1C(=O)/C(=c2\o/c(=C3\C=Cc4ccccc4N3CC)c(=O)n2CC)SC1=S,4.4%,0.7%,-16.2%,-4.7,?,2.2
N#CCCn1c2ccccc2c2nc3ccccc3nc21,-3.2%,28.4%,2.5%,-51.8*,i,-3.5
CCCOc1ccc(C(=O)CCNc2ccc(C)c(Cl)c2)cc1,-3.3%,-6.8%,-5.4%,-83.7*,i,-12.1
O=C(O)c1ccccc1NS(=O)(=O)c1ccc2c(c1)OCCO2,7.4%,-2.5%,10.5%,-15.6,i,-1.0
Cc1ccc(S(=O)(=O)N2CCC(c3nc(-c4cccs4)nc4ccccc34)CC2)cc1,-3.5%,24.8%,/,/,/,/
Cc1cc(N2CCN(c3cccc(C)c3C)CC2)n2nc(C)c(-c3ccc(Cl)cc3)c2n1,10.4%,13.6%,1.8%,/,i,1.4
CCOc1ccc(OCc2cccc(C(=O)N3CCCC3)c2)cc1,0.5%,-13.8%,7.94µM*,14.1,i,0.8
CC(CN1CCCCC1)OC(=O)c1ccc(Cl)cc1Cl (stereo not given),-0.4%,-3.3%,1.2%,?,i,-16.4
CC(C)CN=C(NS(=O)(=O)c1ccccc1)C(Cl)(Cl)Cl,11.2µM*,?,?,?,?,-7.6
COc1ccc2[nH]c(C(=O)NCCc3ccccc3)cc2c1,-36.7%,28.7%,9.2%,0.4,i,-17.2
COc1ccc(CC2(CO)CCN(C/C=C/c3ccccc3OC)CC2)cc1,-15.1%,-8.0%,-16.0%,-92.9*,i,-26.2
Cc1oc2ccc(O)c(CN(C)Cc3ccccc3)c2c1C(=O)Nc1ccccc1,1.78µM*,?,/,/,/,-10.7
O=c1ccn([C@@H]2O[C@H](CO)[C@H](O)[C@H]2O)c(=O)[nH]1,/,/,1.4%,/,/,/
CN(C)CCN1C(=O)c2cccc3cc([N+](=O)[O-])cc(c23)C1=O,-13.8%,6.31µM*,?,26.7,?,-4.0
Brc1ccccc1OCCCCn1cnc2ccccc21,-11.8%,-30.5%,-7.7%,-9.3,i,1.4
CCCNC(=O)c1cc2c(c(-c3cccc(-c4ccc(F)cc4)c3)n1)[C@@H](CCO)N(S(=O)C(C)(C)C)C2 (stereo not given in full),-29.7%,15.8µM*,?,50.5,?,2.1
Cc1c(N=Cc2c(O)n(C)c(=O)c3ccccc23)c(=O)n(-c2ccccc2)n1C,4.1%,1.8%,-7.0%,42.2,i,32.8*
COc1ccc(-c2cc(OC(=O)c3ccccc3Cl)c3c(C)oc(C)c3c(=O)c2)cc1OC,-26.3%,?,-9.9%,/,i,-1.2
Cc1ccc(C(=O)c2oc3ccccc3c2NC(=O)COc2ccccc2C)cc1,-97.1%,12.2%,7.5%,/,i,-21.3
COCCN1CCN(C(=O)c2cnn(-c3nccc(-c4ccccc4F)n3)c2-c2ccco2)CC1,/,/,/,/,i,/
O=C(CN1C(=O)COc2ccc(S(=O)(=O)N3CCCC3)cc21)NCCc1ccc(Cl)cc1,-0.5%,?,/,/,/,3.2
CC(C)N(C(=O)[C@H]1C[C@H](CC(=O)NCCCN(C)C)C(=O)N2CCc3c([nH]c4cc(-c5ccco5)ccc34)[C@]12C)C(C)C,20µM*,?,?,-23.9,31.6µM*,-3.4
Cc1cc(=O)n(CCCc2ccccc2)[nH]1,-1.1%,-15.3%,-19.1%,-67.1*,i,-6.1
CCN1/C(=C/c2ccc3ccccc3[n+]2CCCS(=O)(=O)[O-])C=Cc2cc(C)ccc21,-15.4%,-21.1%,-15.9%,-23.0,17.8µM*,-6.9
SMILES,HepG2 viability,TGFb inhibitor,ATXN2 expr inh,D3 antag,S2 tox,DRD3 agonist
CCOC(=O)c1sc2cccc(F)c2c1S(=O)(=O)N1CCN(c2cccc(Cl)c2)CC1,-10.8%,-15.4%,-12.8%,/,i,-10.8
CCCCCc1cc(=O)oc2c(C(CCN3CCCCC3)c3ccc(OC)cc3)c(OC)cc(OC)c12 (stereo not given),11.2µM*!,?,?,?,31.6µM*,-43.9
Brc1cccc[n+]1Cc1ccccc1C[n+]1ccccc1Br,-19.3%,35.2%,/,/,/,/
CCn1c(C)nc2cc(-c3nc4n(n3)Cc3ccccc3-4)ccc21,1.26µM*,-11.0%,0.398µM*,-3.5,i,-0.8
COc1ccc(N2C(=O)CS(=O)(=O)C23C(=O)N(Cc2ccccc2F)c2ccccc23)cc1Cl (stereo not given),-7.9%,13.4%,-2.9%,/,?,-3.0
C=C[C@@H]1c2cc(C)ccc2N(S(=O)(=O)c2ccc(C)cc2)[C@H](c2ccc(OC(C)=O)cc2)C1(C#N)C#N,6.31µM*!,?,25.1µM*,?,?,-27.1
COC(=O)CSc1nc(N2CCOCC2)c2c(c1C#N)CC(C)(C)OC2,2.3%,0.0%,-1.9%,14.5,i,-8.2
CN(CC1CCN(CCc2cccc(C(F)(F)F)c2)CC1)C(=O)c1ccccc1,-25.0%,-21.7%,-18.1%,?,i,-27.7
COc1ccc2nccc(/C=C/c3ccc(N(C)C)cc3)c2c1,-34.1%,-16.2%,/,/,/,/
CN(C)CC1CCC/C(=C/c2ccc(Cl)cc2)C1=O (stereo not given),-4.0%,?,?,-13.0,11.9µM*,6.3
CCOc1cc(-c2ccc(OC(=O)c3ccc(C)cc3)c(OC)c2)cc(=O)c2c(C)oc(C)c12,-34.4%,?,/,/,/,-14.9
N#Cc1c2c(c(Cl)n3c1nc1ccccc13)CCCC2,-7.4%,-2.9%,/,/,/,/
CCCOC(=O)/C(=C\c1ccc([N+](=O)[O-])o1)NC(=O)c1ccccc1,-57.7%,?,-28.4%,-14.1,?,-3.3
CC(COc1ccccc1)N1CCC(CO)(Cc2ccccc2)CC1 (stereo not given),-8.3%,-8.9%,-9.9%[11.3 µM],-88.9*,i,-9.1
CCOC(=O)N1CCC(NC(=O)c2ccc3c(c2)N(Cc2ccccc2)C(=O)c2ccccc2S3=O)CC1 (stereo not given),0.3%,6.0%,8.3%,/,i,47.2*
CCN(CC)CCOC(=O)CCc1cccc2ccccc12,5.0%,-0.4%,4.5%,-66.2*,?,0.9
CCOC(=O)c1cnn(CCOC(=O)C2CC2)c1NC(=O)C1CC1,2.3%,19.1%,-2.5%,-99.3*,i,8.1
CC(=O)Nc1ccc(-c2ccnc3c2CC(C)(C(=O)NCCc2ccccc2)O3)cc1 (stereo not given),-9.1%,15.6%,1.9%,-114.9*,i,-21.3
Cn1cccc1/C=C1\SC(=Nc2ccc(O)cc2)NC1=O,-33.1%,?,/,?,?,-8.2
CCOc1ccc(C(=O)NC2CC3CCCC(C2)N3Cc2ccccc2)cc1 (stereo not given),-11.3%,3.8%,-23.3%,-54.0*,i,-9.0
